Experimental data published in publication PMC8384837, “Expanding the binding specificity for RNA recognition by a PUF domain”.

Experiments:
Assay in all cases: yeast three-hybrid, YBZ-1, SC-Leu-His + 0.5 mM 3-AT, 4 days
Settings in all cases: tags: N-Gal4 AD-HA kept; label: inside an RPR1-promoter hybrid RNA with tandem MS2 sites; ssRNA
PUM1 PUF domain R4-AMA = PUM1 PUF domain R4-AMA (Homo sapiens, UniProt Q14671 828-1176, N971A;H972M;Q975A)
Method in brief: (§1)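 Pumilio-1 PUF domain libraries, randomized (NNK) at the three base-contacting residues of each repeat, were co-expressed with matching RNA elements from a centromeric plasmid in strain YBZ-1 (LexA–MS2 coat fusion, HIS3 reporter). Transformants were plated on SC-Leu (input) and SC-Leu-His + 0.5 mM 3-AT (selection) for four days, and repeat regions were PCR-amplified and Illumina-sequenced. The interaction score is the log2 change in variant frequency from input to selection, with pseudocount 1 where absent.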

PUM1 PUF domain R5-SNS = PUM1 PUF domain R5-SNS (Homo sapiens, UniProt Q14671 828-1176, C1007S;R1008N;Q1011S)
Method in brief: as §1

PUM1 PUF domain R5-KRM = PUM1 PUF domain R5-KRM (Homo sapiens, UniProt Q14671 828-1176, C1007K;Q1011M)
Method in brief: as §1

PUM1 PUF domain R3-PWA = PUM1 PUF domain R3-PWA (Homo sapiens, UniProt Q14671 828-1176, C935P;R936W;Q939A)
Method in brief: as §1

PUM1 PUF domain R4-FNH = PUM1 PUF domain R4-FNH (Homo sapiens, UniProt Q14671 828-1176, N971F;H972N;Q975H)
Method in brief: as §1

PUM1 PUF domain R8-KWC = PUM1 PUF domain R8-KWC (Homo sapiens, UniProt Q14671 828-1176, N1122K;Y1123W;Q1126C)
Method in brief: as §1

PUM1 PUF domain R1-QYK = PUM1 PUF domain R1-QYK (Homo sapiens, UniProt Q14671 828-1176, S863Q;R864Y;Q867K)
Method in brief: as §1

PUM1 PUF domain R3-LWD = PUM1 PUF domain R3-LWD (Homo sapiens, UniProt Q14671 828-1176, C935L;R936W;Q939D)
Method in brief: as §1

PUM1 PUF domain R3-FQC = PUM1 PUF domain R3-FQC (Homo sapiens, UniProt Q14671 828-1176, C935F;R936Q;Q939C)
Method in brief: as §1

PUM1 PUF domain R3-RPV = PUM1 PUF domain R3-RPV (Homo sapiens, UniProt Q14671 828-1176, C935R;R936P;Q939V)
Method in brief: as §1

Chain of PUM1 PUF domain R4-AMA (Q14671 828-1176 N971A/H972M/Q975A): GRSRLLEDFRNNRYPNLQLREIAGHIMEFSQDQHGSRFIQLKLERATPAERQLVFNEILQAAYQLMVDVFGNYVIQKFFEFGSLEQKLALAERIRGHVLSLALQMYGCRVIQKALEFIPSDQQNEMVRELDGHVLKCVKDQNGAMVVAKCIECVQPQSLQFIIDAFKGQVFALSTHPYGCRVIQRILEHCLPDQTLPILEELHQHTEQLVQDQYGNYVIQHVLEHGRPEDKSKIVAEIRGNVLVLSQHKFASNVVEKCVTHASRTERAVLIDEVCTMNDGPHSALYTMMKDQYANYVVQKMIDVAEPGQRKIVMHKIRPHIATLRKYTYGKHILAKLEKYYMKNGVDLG
Chain of PUM1 PUF domain R3-PWA (Q14671 828-1176 C935P/R936W/Q939A): as the sequence (Q14671 828-1176 N971A/H972M/Q975A) above, with C108P, R109W, Q112A, A144N, M145H, A148Q counted along it
Chain of PUM1 PUF domain R3-LWD (Q14671 828-1176 C935L/R936W/Q939D): as the sequence (Q14671 828-1176 N971A/H972M/Q975A) above, with C108L, R109W, Q112D, A144N, M145H, A148Q counted along it
Chain of PUM1 PUF domain R5-KRM (Q14671 828-1176 C1007K/Q1011M): as the sequence (Q14671 828-1176 N971A/H972M/Q975A) above, with A144N, M145H, A148Q, C180K, Q184M counted along it
Chain of PUM1 PUF domain R3-FQC (Q14671 828-1176 C935F/R936Q/Q939C): as the sequence (Q14671 828-1176 N971A/H972M/Q975A) above, with C108F, R109Q, Q112C, A144N, M145H, A148Q counted along it
Chain of PUM1 PUF domain R4-FNH (Q14671 828-1176 N971F/H972N/Q975H): as the sequence (Q14671 828-1176 N971A/H972M/Q975A) above, with A144F, M145N, A148H counted along it
Chain of PUM1 PUF domain R5-SNS (Q14671 828-1176 C1007S/R1008N/Q1011S): as the sequence (Q14671 828-1176 N971A/H972M/Q975A) above, with A144N, M145H, A148Q, C180S, R181N, Q184S counted along it
Chain of PUM1 PUF domain R8-KWC (Q14671 828-1176 N1122K/Y1123W/Q1126C): as the sequence (Q14671 828-1176 N971A/H972M/Q975A) above, with A144N, M145H, A148Q, N295K, Y296W, Q299C counted along it
Chain of PUM1 PUF domain R3-RPV (Q14671 828-1176 C935R/R936P/Q939V): as the sequence (Q14671 828-1176 N971A/H972M/Q975A) above, with C108R, R109P, Q112V, A144N, M145H, A148Q counted along it
Chain of PUM1 PUF domain R1-QYK (Q14671 828-1176 S863Q/R864Y/Q867K): as the sequence (Q14671 828-1176 N971A/H972M/Q975A) above, with S36Q, R37Y, Q40K, A144N, M145H, A148Q counted along it

GGCUAGAACUAGUGGAUCCCCCGGCGCCCGGCGGCUCGAGCCCGGGUAAGUGUACAUAGUCUGCAUGCCGCCGGGCGCCAUGCCUGCAGGUCGACUCUAGAAAACAUG
binding signal (PUM1 PUF domain R4-AMA): 1.77 log2 enrichment (interaction score)

GGCUAGAACUAGUGGAUCCCCCGGCGCCCGGCGGCUCGAGCCCGGGUAAGUGUUAAUAGUCUGCAUGCCGCCGGGCGCCAUGCCUGCAGGUCGACUCUAGAAAACAUG
binding signal (PUM1 PUF domain R5-SNS): 3.23 log2 enrichment (interaction score) | binding signal (PUM1 PUF domain R5-KRM): 3.73 log2 enrichment (interaction score)

GGCUAGAACUAGUGGAUCCCCCGGCGCCCGGCGGCUCGAGCCCGGGUAAGUGUAAAUAGUCUGCAUGCCGCCGGGCGCCAUGCCUGCAGGUCGACUCUAGAAAACAUG
binding signal (PUM1 PUF domain R4-AMA): 2.2 log2 enrichment (interaction score) | binding signal (PUM1 PUF domain R5-KRM): 2.19 log2 enrichment (interaction score) | binding signal (PUM1 PUF domain R3-PWA): 4.48 log2 enrichment (interaction score)

GGCUAGAACUAGUGGAUCCCCCGGCGCCCGGCGGCUCGAGCCCGGGUAAGUGUAUAUAGUCUGCAUGCCGCCGGGCGCCAUGCCUGCAGGUCGACUCUAGAAAACAUG
binding signal (PUM1 PUF domain R4-AMA): 2.78 log2 enrichment (interaction score) | binding signal (PUM1 PUF domain R4-FNH): 5.93 log2 enrichment (interaction score)

GGCUAGAACUAGUGGAUCCCCCGGCGCCCGGCGGCUCGAGCCCGGGUAAGCGUAAAUAGUCUGCAUGCCGCCGGGCGCCAUGCCUGCAGGUCGACUCUAGAAAACAUG
binding signal (PUM1 PUF domain R8-KWC): 4.87 log2 enrichment (interaction score)

GGCUAGAACUAGUGGAUCCCCCGGCGCCCGGCGGCUCGAGCCCGGGUAAGUGUAAAUCGUCUGCAUGCCGCCGGGCGCCAUGCCUGCAGGUCGACUCUAGAAAACAUG
binding signal (PUM1 PUF domain R1-QYK): 6.38 log2 enrichment (interaction score)

GGCUAGAACUAGUGGAUCCCCCGGCGCCCGGCGGCUCGAGCCCGGGUAAGUGUAAGUAGUCUGCAUGCCGCCGGGCGCCAUGCCUGCAGGUCGACUCUAGAAAACAUG
binding signal (PUM1 PUF domain R3-LWD): 4.02 log2 enrichment (interaction score) | binding signal (PUM1 PUF domain R3-FQC): 3.36 log2 enrichment (interaction score) | binding signal (PUM1 PUF domain R3-PWA): 0.42 log2 enrichment (interaction score)

GGCUAGAACUAGUGGAUCCCCCGGCGCCCGGCGGCUCGAGCCCGGGUAAGUGUAAUUAGUCUGCAUGCCGCCGGGCGCCAUGCCUGCAGGUCGACUCUAGAAAACAUG
binding signal (PUM1 PUF domain R3-LWD): 1.73 log2 enrichment (interaction score) | binding signal (PUM1 PUF domain R3-RPV): 2.55 log2 enrichment (interaction score) | binding signal (PUM1 PUF domain R3-PWA): 2.19 log2 enrichment (interaction score)
